Assay results reported in the supplement of paper PMC11732987, “Enantioselective OTUD7B fragment discovery through chemoproteomics screening and high-throughput optimisation” (Communications Chemistry, 2025).

How the values were obtained:
Experiment in all cases: log2 ratio of Biotin-Ahx-Ub-VS probe labelling (fragment/DMSO); higher = less target engagement (more negative = stronger competition), active = hit call of the paper (q ≤ 0.05, log2 ratio ≤ -1)
Details in all cases: compound concentration: 200 uM; treatment time: 3 h
USP34 = USP34 (UniProt Q70CQ2)
Chain of USP34 (Q70CQ2 whole entry, the tested form may be a part): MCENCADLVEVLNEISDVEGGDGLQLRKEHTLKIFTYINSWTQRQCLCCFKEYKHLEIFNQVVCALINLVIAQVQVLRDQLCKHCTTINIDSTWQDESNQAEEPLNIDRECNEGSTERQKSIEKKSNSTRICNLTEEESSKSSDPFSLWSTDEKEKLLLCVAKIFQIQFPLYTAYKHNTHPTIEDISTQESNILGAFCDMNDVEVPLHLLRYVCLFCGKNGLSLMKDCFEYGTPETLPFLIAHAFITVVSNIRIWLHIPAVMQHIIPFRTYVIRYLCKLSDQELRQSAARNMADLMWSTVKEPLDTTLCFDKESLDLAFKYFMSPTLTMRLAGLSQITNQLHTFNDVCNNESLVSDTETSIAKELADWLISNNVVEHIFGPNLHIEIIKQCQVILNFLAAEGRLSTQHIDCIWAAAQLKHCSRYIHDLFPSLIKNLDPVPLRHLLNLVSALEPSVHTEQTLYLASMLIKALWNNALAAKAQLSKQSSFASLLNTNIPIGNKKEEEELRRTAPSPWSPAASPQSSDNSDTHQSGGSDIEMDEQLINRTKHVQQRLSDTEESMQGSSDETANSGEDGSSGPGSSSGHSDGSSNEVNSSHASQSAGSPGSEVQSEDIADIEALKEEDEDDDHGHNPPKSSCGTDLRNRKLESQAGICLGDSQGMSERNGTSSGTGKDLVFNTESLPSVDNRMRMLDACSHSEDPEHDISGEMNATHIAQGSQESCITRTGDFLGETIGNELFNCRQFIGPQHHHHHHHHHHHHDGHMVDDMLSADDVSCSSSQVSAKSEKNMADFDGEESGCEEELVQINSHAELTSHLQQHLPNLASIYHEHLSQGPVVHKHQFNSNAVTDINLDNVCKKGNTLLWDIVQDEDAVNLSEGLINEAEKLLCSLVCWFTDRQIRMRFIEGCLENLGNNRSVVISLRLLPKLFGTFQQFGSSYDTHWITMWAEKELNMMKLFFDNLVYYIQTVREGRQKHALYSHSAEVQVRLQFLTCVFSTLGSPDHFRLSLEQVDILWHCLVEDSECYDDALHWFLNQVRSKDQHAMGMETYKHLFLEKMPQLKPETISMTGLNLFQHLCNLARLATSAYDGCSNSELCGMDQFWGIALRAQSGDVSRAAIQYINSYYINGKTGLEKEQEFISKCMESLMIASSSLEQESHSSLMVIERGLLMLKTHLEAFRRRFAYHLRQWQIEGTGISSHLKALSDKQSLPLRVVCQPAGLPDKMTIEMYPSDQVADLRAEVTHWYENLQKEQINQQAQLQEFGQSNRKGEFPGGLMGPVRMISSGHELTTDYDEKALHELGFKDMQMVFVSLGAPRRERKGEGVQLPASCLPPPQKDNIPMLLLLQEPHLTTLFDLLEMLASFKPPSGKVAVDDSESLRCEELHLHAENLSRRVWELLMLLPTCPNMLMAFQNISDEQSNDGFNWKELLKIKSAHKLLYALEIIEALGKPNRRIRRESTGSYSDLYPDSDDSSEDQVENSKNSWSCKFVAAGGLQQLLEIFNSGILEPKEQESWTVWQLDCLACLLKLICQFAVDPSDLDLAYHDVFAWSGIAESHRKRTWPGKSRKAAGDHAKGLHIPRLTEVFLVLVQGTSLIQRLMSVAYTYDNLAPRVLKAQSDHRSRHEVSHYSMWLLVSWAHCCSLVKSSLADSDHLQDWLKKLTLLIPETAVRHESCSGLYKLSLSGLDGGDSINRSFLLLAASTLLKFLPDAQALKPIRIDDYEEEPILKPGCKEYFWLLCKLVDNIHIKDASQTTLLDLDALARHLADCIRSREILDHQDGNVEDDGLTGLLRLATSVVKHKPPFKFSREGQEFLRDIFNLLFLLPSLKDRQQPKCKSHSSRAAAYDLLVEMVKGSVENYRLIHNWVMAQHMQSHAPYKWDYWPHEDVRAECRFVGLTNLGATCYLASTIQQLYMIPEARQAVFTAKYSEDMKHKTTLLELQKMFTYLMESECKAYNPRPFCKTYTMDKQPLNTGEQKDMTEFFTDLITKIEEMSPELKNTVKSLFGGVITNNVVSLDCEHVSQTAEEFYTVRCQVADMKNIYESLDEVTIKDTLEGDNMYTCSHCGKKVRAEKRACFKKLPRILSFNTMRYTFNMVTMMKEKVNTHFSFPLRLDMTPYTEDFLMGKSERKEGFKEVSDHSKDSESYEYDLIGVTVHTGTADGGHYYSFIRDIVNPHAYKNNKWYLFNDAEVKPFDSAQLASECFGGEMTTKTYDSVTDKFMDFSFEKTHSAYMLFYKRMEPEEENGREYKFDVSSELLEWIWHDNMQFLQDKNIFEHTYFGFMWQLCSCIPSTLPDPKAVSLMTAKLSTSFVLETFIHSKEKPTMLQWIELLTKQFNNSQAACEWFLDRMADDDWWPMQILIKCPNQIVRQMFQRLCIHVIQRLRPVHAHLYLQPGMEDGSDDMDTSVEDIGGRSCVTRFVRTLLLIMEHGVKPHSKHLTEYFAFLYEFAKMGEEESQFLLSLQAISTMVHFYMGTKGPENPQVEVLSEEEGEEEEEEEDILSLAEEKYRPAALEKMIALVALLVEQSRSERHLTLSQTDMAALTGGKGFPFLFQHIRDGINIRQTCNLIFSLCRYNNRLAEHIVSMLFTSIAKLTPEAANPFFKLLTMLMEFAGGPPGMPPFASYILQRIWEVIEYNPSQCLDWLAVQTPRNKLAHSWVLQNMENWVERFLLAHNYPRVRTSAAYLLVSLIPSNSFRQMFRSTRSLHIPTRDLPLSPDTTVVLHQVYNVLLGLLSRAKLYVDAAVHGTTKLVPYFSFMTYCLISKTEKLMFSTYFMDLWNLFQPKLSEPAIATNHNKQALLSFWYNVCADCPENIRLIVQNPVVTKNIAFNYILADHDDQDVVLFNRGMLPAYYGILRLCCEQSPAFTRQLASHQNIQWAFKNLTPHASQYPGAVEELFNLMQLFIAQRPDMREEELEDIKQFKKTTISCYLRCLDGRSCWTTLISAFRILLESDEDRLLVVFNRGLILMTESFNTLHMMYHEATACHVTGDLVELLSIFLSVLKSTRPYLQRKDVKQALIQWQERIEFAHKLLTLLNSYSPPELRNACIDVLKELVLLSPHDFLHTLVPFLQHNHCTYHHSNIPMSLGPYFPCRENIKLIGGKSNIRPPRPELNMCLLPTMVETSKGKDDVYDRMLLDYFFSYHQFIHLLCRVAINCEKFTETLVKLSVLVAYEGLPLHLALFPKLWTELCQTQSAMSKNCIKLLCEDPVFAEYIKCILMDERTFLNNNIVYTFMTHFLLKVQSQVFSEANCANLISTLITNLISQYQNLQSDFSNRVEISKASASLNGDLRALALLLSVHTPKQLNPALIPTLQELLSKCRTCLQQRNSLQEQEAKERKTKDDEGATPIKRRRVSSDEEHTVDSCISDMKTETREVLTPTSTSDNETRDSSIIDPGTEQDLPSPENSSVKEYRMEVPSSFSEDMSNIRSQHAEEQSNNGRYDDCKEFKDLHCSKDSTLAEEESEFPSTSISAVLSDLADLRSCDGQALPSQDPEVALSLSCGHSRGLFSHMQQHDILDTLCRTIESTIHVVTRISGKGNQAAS
Procedure, shortened: (§1)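 HEK293T lysate in Tris/CHAPS/IGEPAL buffer with protease inhibitors (495 µg per sample) was given fragment at 200 µM or vehicle for 3 h, in triplicate. It then received Biotin-Ahx-Ub-VS at 0.5 µM final for 1 h. Labelled DUBs were NeutrAvidin-enriched, digested with LysC and trypsin, and run by diaPASEF LC-MS/MS. Values are average log2 fragment/vehicle ratios by unpaired t-test on global-median-normalised Spectronaut quantities of proteins with ≥2 unique peptides.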

USP36 = biological target: T1, USP36 (UniProt Q9P275)
T1 sequence (whole entry): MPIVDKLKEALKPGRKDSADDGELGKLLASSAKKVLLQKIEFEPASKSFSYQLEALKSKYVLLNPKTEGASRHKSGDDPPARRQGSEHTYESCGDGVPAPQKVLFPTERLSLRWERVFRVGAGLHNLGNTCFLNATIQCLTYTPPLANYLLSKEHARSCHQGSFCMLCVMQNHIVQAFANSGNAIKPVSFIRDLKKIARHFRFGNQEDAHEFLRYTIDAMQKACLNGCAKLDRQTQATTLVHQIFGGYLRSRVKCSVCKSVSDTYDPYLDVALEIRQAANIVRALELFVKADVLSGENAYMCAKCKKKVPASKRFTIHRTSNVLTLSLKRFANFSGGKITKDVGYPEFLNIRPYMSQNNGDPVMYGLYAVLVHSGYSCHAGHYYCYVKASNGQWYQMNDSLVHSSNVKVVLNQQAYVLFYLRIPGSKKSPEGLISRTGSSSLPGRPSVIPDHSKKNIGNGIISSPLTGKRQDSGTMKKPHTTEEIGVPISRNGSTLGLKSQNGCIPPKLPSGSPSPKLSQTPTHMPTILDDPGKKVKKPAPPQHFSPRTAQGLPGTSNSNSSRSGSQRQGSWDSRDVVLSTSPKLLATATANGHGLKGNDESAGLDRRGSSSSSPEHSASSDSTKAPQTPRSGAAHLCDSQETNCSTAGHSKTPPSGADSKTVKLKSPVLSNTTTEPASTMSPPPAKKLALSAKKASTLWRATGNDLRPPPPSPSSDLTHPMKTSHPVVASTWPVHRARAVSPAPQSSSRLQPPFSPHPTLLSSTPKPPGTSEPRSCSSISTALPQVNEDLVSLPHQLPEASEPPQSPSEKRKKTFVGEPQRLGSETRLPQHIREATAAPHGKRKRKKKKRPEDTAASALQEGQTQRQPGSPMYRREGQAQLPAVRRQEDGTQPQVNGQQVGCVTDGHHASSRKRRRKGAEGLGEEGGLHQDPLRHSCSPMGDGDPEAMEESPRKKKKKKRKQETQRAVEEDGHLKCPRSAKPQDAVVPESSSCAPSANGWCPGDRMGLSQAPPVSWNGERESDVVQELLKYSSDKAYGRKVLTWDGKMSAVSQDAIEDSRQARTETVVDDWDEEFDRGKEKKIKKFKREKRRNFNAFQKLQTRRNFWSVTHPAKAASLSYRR
Procedure, shortened: as §1

USP38 = biological target: T2, USP38 (UniProt Q8NB14)
T2 sequence (whole entry): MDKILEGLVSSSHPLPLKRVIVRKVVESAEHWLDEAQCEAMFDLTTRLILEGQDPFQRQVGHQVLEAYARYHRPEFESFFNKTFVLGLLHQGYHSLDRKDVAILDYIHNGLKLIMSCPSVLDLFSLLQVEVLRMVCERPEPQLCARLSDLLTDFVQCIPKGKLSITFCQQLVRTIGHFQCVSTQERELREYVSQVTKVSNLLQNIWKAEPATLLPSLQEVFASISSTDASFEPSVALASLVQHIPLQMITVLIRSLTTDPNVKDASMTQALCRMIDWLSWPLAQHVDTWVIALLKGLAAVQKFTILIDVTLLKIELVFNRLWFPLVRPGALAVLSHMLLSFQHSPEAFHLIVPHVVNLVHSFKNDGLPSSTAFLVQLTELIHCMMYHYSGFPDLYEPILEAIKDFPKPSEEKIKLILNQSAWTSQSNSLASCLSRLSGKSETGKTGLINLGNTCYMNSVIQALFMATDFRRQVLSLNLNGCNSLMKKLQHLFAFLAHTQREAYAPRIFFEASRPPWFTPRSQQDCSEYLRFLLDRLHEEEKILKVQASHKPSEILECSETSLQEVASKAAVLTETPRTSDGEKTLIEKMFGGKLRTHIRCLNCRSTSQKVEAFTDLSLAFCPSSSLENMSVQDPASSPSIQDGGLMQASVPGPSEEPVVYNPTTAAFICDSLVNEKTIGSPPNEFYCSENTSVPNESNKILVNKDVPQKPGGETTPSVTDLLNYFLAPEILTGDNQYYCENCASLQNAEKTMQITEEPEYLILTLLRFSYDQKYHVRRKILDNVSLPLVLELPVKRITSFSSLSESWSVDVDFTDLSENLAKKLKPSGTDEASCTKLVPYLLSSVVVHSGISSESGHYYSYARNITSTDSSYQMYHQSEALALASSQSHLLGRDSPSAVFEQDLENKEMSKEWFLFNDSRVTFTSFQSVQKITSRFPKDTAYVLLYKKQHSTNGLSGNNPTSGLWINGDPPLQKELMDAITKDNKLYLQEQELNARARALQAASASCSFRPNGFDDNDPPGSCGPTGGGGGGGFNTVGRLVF
Procedure, shortened: as §1

USP39 = biological target: T3, USP39 (UniProt Q53GS9)
T3 sequence (whole entry): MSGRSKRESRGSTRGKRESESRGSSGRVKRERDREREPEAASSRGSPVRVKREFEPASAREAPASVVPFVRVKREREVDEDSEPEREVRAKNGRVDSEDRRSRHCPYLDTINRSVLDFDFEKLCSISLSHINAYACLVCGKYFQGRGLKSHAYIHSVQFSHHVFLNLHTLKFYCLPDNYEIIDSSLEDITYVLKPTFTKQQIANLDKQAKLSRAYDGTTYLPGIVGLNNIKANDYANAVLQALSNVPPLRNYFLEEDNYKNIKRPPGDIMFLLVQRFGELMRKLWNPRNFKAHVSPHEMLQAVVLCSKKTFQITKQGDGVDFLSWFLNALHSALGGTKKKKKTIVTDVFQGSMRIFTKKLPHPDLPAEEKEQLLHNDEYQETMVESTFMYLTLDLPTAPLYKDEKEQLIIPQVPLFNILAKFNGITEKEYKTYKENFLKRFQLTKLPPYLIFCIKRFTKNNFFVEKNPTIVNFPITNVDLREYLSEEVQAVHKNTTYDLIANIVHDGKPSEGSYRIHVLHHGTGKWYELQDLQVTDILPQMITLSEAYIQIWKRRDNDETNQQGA
Procedure, shortened: as §1

USP4 = biological target: T4, USP4 (UniProt Q13107)
T4 sequence (whole entry): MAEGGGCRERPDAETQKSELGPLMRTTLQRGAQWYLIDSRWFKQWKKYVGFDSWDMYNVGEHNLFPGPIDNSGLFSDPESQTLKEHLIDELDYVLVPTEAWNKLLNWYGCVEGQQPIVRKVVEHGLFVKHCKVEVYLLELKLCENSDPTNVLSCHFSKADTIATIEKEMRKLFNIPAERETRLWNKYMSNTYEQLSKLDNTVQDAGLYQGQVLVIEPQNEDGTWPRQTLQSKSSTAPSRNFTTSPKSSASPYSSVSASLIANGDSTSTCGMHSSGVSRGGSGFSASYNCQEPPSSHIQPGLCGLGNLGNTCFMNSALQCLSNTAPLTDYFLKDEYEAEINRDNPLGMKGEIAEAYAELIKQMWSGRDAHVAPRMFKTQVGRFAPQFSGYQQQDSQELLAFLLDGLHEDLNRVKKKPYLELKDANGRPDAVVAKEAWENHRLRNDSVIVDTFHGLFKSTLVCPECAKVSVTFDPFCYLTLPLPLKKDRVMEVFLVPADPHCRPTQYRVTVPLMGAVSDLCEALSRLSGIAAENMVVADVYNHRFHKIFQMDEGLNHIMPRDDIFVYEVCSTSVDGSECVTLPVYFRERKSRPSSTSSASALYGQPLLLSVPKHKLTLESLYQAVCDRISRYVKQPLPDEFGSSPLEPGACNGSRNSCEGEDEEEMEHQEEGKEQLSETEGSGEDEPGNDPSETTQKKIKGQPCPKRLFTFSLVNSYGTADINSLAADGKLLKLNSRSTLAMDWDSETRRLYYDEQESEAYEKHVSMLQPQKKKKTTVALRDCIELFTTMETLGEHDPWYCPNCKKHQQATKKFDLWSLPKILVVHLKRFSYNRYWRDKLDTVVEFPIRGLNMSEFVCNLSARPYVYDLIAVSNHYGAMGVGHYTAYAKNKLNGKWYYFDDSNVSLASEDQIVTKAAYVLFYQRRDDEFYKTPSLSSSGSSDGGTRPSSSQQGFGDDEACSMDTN
Procedure, shortened: as §1

Measured: log2 ratio of Biotin-Ahx-Ub-VS probe labelling

O=C(CCl)N1CCCCCC1c1ncon1 (stereo not given)
inactive: USP34 0.0612 | USP36 -0.0657 | USP38 0.0218 | USP39 -0.043 | USP4 -0.0581
